Only some compounds are listed: those with a hit (about 3.8% of all), similar ones and a draw of the others.
ATXN viability = viability counter-screen for ATXN expression inhibitors | Potency, µM (doses to about 56.7 µM), usual class: cytotoxic | S2 cells (HEK-293 line with an ATXN2-luciferase reporter) viability, CellTiter-Fluor protease fluorescence, 24 h | 400,000 tested, 0.49% active; further: nearly all actives have a fitted effect of over 40% in size
HepG2 viability = counter-screen for TGF-b inhibitors: cytotoxicity in HepG2 cells | AID 588856 | 410,000 tested, 0.76% active | Potency, µM (top dose mostly 46.1 µM), most hits filed as cytotoxic | HepG2 CAGA-GFP viability, ATP luminescence, 18 h
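CellTiter-Glo luminescence gave cytotoxicity after 18 hours at 37 degrees C. The cells were HepG2 CAGA-GFP in 1% FBS DMEM, stimulated with 500 pg/mL TGF-beta after compound addition. %Activity was normalised to no-cell wells (complete cell-killing) and DMSO (no toxicity), and curves were fitted and classified.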
Nrf2 block = inhibitors of Nrf2 signaling | Potency, µM (highest dose often 46 µM), most hits filed as inhibitors | 360,000 tested, 2.1% active | A549 ARE-Fluc reporter, luciferase luminescence, 18-24 h; further: nearly all actives have a fitted effect of over 60% in size
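A549 ARE_Fluc cells (5000/well, 5% FBS OPTI-MEM) pre-incubated 2 h, then treated with compounds 18-24 h at 37C/5% CO2 in concentration-response. CellTiter-Fluor viability read first; BugLite luciferase luminescence after 15 min at room temperature gives Nrf2 activity.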
ATXN2 expr inh = reduces ATXN2 reporter expression in HEK-293 cells; HEK-293 ATXN2-luciferase reporter, luminescence, 24 h; Potency, µM (titrated, usually from 57 µM), actives largely listed as inhibitors; 360,000 tested, 0.72% active; further: nearly all actives have a fitted effect of over 55% in size
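qHTS (up to 57 uM final) was run with 24 h compound exposure of reporter cells at 37 °C. Each well was multiplexed: SteadyGlo luminescence measured ATXN2-luciferase expression after a fluorogenic Gly-Phe-AFC viability readout (25 uM final).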
A549 tox = kills or reduces viability of A549 cells in Nrf2 counter-screen. A549 ARE-Fluc cells, CellTiter-Fluor viability, 18-24 h. Potency, µM (titrated, usually from 46 µM), most hits filed as inhibitors. 390,000 tested, 0.16% active. AID 504648
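Cytotoxicity counterscreen: CellTiter-Fluor fluorescence was measured in A549 ARE_Fluc cells after 18-24 h of compound exposure in a concentration series. The subsequent BugLite luminescent read reports ARE-luciferase activity.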
TGFb inhibitor = inhibitors of TGF-b signaling; HepG2 CAGA-GFP TGF-b/SMAD3 reporter, GFP fluorescence, 18 h; TGF-beta stimulated, 500 pg/mL final; Potency, µM (series often up to 46.1 µM), most hits filed as inhibitors; 410,000 tested, 1.2% active; AID 588855; further: nearly all actives have a fitted effect of over 65% in size
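Read-out: total well GFP (ex488/em500-530) summed from mean per-cell fluorescence. Cells: HEPG2 CAGA-GFP, 1% FBS DMEM, 18 h at 37 degrees C with 500 pg/mL final TGF-beta. Unstimulated wells served as the full-inhibition control; stimulated DMSO wells = 0%.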
Numbers stand for hits; . = inactive; ? = inconclusive; / = no result shown. The call rests on the fitted dose curve; in most records, active means well fitted curve in the direction sought with a large enough effect; inconclusive means small, poorly fitted or top-dose-only effect, or another doubt; inactive means no such curve, though single readings can be large; an effect the other way counts as inactive or inconclusive.

SMILES	ATXN viability	HepG2 viability	Nrf2 block	ATXN2 expr inh	A549 tox	TGFb inhibitor
O=C(Nc1ccc2c(c1)OCO2)c1csc([C@H]2C[C@H](O)[C@@H](CO)O2)n1	.	.	/	.	/	.
CCCS(=O)(=O)c1nnnn1-c1cccc(OC)c1	/	17.8µM	?	?	?	?
Cc1cccc(CCNC(=O)c2cc3c(s2)-c2c(C)cccc2OC3)c1	.	.	?	.	.	.
CCOc1ccc(-c2n[nH]c(C)c2Oc2ccc(OC)cc2)c(O)c1	.	12.6µM	.	.	.	?
O=C(COc1ccc(C(=S)N2CCCC2)cc1)Nc1ccccc1C(F)(F)F	.	.	23µM	.	?	.
Cc1cccc(S(=O)(=O)c2cn(Cc3ccccc3)c3cc(N4CCC(C)CC4)c(F)cc3c2=O)c1	/	.	.	/	.	.
CC(C)(C)c1ccc(NC(=O)CSc2nnc3scc(-c4ccccc4)n23)cc1	?	.	16µM	?	.	.
CCC1(C2CCN(C(=O)c3csc(C(C)=O)c3)CC2)NC(=O)N(CCc2scnc2C)C1=O (centres undefined)	.	/	/	/	/	/
Cn1ncc2c(NCc3ccco3)ncnc21	/	.	/	/	/	.
CC1(C)CC(=O)C2=C(C1)c1c(ccc3ccccc13)NC2c1ccc(OCC(=O)O)cc1 (centres undefined)	/	.	.	/	.	.
CCN(CC)S(=O)(=O)c1cc(NC(=O)C(C)OC(=O)c2[nH]c(C)c(C(C)=O)c2C)ccc1C (centres undefined)	?	.	11.6µM	.	.	?
O=S(=O)(NCC(c1ccco1)S(=O)(=O)c1cccs1)c1ccccc1 (centres undefined)	/	.	/	/	.	.
Cc1ccc(C(=O)OCC(=O)N2CCC(C)CC2)cc1S(=O)(=O)N1CCOCC1	.	.	/	/	/	.
CCOc1ccc(-c2cn3nc(CC(C)C)sc3n2)cc1	.	.	?	.	.	.
Nc1ccc(/C=C/c2nc3ccccc3s2)cc1	/	.	/	/	/	.
CN[C@H]1CCc2cc(OC)c(OC)c(OC)c2-c2ccc(N(C)CC(OC)OC)c(=O)cc21	14µM	.	.	/	.	?
COc1ccc2sc3cccc(NCCN(C)C)c3c(=O)c2c1	.	.	/	.	/	?
CCOC(=O)c1c(-c2cccs2)csc1NC(=O)CN1CC(C)OC(C)C1 (centres undefined)	.	20µM	?	.	.	?
CC(C)C[C@H](NC(=O)c1[nH]cnc1C(=O)N[C@@H](Cc1ccccc1)C(=O)OC(C)(C)C)C(=O)OC(C)(C)C	/	.	?	?	?	11.2µM
CN(C1CCCCC1)S(=O)(=O)c1ccc(NC(=O)C2CCCCC2)cc1	.	.	23µM	.	.	?
COc1cc(OC)c(NC(=O)N2CCc3cc(S(=O)(=O)N4CCC(C)CC4)ccc32)cc1Cl	/	.	.	/	.	/
CCOc1ccc(-c2c(C(=O)N/N=C/c3sccc3C)nnn2-c2nonc2N)cc1	?	.	.	.	.	.
Cc1cc2c(cc1S(=O)(=O)Nc1ccc(C(C)C)cc1)OCCN2C	.	.	13µM	.	.	?
CCCCc1ccc(NC(=S)N2CCN(c3ccccn3)CC2)cc1	.	.	.	.	.	.
O=C(OCCOCCN=C1NS(=O)(=O)c2ccccc21)c1ccccc1Br	.	.	.	.	.	.
SMILES	ATXN viability	HepG2 viability	Nrf2 block	ATXN2 expr inh	A549 tox	TGFb inhibitor
Cc1[nH]c(-c2ccc(F)cc2)cc1C(=O)N1CCN(c2ccc(Cl)cc2)CC1	?	.	?	14.1µM	.	?
COc1cc2c(cc1OC)CN(C(=O)c1ccc([N+](=O)[O-])o1)CC2	.	.	.	.	?	13µM
CCn1c(=O)c2cc(C(=O)NC3CCCCCC3)sc2c2ccccc21	.	.	?	?	.	.
C=CCOc1cccc(C(=O)/C=C2/C(=O)Nc3ccccc32)c1	?	10µM	.	?	.	11µM
COc1ccccc1/C=C/C(=O)Nc1ccc(N2CCOCC2)cc1	.	.	12µM	.	.	.
COC(=O)c1cc2c(s1)-c1cc(F)ccc1OC2	/	.	.	.	.	.
COCCN(CC(=O)Nc1cccc(C)c1C)C(=O)CN1C(=O)NC2(CCCCC2)C1=O	.	.	.	/	.	.
CCc1sc(NC(=O)c2cc3ccccc3oc2=O)nc1-c1cccs1	.	.	.	.	.	.
O=C(Nc1nc(-c2ccc(Br)cc2)ns1)c1ccc(F)cc1	/	.	.	/	.	.
CCN(c1ccc(C)cc1C)S(=O)(=O)c1nnc(NC(=O)CC(C)C)s1	/	.	.	/	.	.
CCN(CC)CCNC(=O)c1c(C)n(-c2ccccc2)c2cc(Br)c(OC)cc12	?	20µM	.	?	.	?
Cc1ccc(C)c(S(=O)(=O)N2CCN(Cc3ccc(O)c4ncccc34)CC2)c1	.	.	.	8.9µM	.	?
COc1ccc(Cc2nnc(Cl)c3ccccc23)cc1OC	.	.	.	/	.	.
O=C(Cc1ccc(S(=O)(=O)N2CCOCC2)s1)Nc1cc(C(F)(F)F)cc(C(F)(F)F)c1	?	.	?	?	.	17.8µM
O=C1c2[nH]nc(-c3ccccc3)c2C(c2ccccc2)N1c1cccc(C(F)(F)F)c1 (centres undefined)	?	18µM	?	?	.	?
c1ccc(-c2noc(-c3cccnc3)n2)nc1	?	.	.	.	.	.
CCCCCCNC(=O)CC(c1ccccc1)c1cc(Br)ccc1O (centres undefined)	.	12.6µM	/	?	?	12.6µM
O=[N+]([O-])c1cc(Cl)c(O)c2ncccc12	?	.	21µM	20µM	?	?
CCS(=O)(=O)n1nc(-c2ccc(C)cc2)nc1N	.	.	.	.	.	.
Cc1nc2ccccc2nc1OCc1ccccc1	.	.	.	.	.	.
COc1ccc(C(CCNCc2ccc(N(C)C)cc2)c2ccccc2)cc1 (centres undefined)	22µM	.	.	?	.	?
Cc1cc(=O)oc2cc(Oc3ccc([N+](=O)[O-])cc3[N+](=O)[O-])ccc12	?	.	.	.	.	.
CCC(C(=O)Nc1ccc(C(=O)OC)cc1)n1nc(-c2ccc(C)cc2)c2c(c1=O)CCCC2 (centres undefined)	.	.	.	.	.	?
COC(=O)C1=C(C)N(Cc2ccccc2)C(=NCc2cccc(C(F)(F)F)c2)N[C@H]1c1cccc(F)c1	/	14µM	.	32µM	.	?
CCOc1ccc(NC(=O)c2cc3c(C)nc4ccccc4c3o2)cc1	.	.	.	.	.	.
CN(C)S(=O)(=O)c1ccc(NC(=O)CN2CCC(Cc3ccccc3)CC2)cc1	?	.	.	/	.	.

Assay outcomes (PubChem BioAssay)
